In the library only some 18% were active in any assay of this set; here they are far more common.
CtBP-E1A inh = blocks the CtBP interaction with E1A; 0.49% of 340,000 active; AlphaScreen GST-E1A/His-CtBP binding, 1536-well; active compounds read low; AID 651724; activity change, % (concentration not given with the values); in the data active = activity change below about -65%; inconclusive = mostly about -30% to -63%
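Protein mix (5X: 125 nM each GST-E1A, His-CtBP) was incubated with pinned compound 2 h at 37 deg C in dark, in 50 mM Tris pH 8.0 buffer with 300 mM NaCl. Glutathione donor and nickel acceptor beads followed; AlphaScreen signal read after 1 h.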
Six1-Eya2 blk = Six1/Eya2 interaction inhibition; Q15475+O00167; AlphaScreen GST-Six1/His-Eya2 binding, biochemical; active compounds read low; AID 651725; 0.56% of 360,000 active; activity change, % (no concentration beside the values); in the data active = activity change below about -65%; inconclusive = mostly about -30% to -63%
Target sequence (O00167 whole entry, looked up): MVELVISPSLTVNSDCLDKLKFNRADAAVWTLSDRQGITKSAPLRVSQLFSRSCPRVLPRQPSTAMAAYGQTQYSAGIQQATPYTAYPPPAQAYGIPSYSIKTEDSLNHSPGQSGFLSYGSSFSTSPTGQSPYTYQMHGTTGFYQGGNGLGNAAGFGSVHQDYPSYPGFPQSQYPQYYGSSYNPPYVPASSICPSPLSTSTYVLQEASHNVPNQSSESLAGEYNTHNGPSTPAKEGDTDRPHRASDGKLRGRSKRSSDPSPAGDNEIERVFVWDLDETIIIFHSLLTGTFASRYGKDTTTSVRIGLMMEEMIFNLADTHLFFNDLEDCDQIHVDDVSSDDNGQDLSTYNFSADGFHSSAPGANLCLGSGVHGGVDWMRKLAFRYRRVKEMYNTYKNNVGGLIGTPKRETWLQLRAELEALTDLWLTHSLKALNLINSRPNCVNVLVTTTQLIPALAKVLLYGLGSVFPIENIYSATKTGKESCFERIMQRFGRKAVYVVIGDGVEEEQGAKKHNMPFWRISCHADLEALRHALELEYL
Target sequence (Q15475 whole entry, looked up): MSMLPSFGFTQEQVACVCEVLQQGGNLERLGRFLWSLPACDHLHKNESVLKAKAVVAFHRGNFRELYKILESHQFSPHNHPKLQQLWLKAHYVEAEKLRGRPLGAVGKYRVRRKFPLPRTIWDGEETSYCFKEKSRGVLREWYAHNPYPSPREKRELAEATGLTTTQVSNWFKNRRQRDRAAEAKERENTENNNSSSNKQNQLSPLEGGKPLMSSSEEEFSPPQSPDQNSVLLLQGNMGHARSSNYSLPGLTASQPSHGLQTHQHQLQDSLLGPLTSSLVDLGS
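Homogeneous AlphaScreen proximity assay pairing GST-Six1 with His-tagged Eya2 (added as 5X mix: 250 nM and 500 nM) in 50 mM Tris pH 8.0, 300 mM NaCl, 1 mM TCEP. Glutathione donor and nickel acceptor beads; 1 h, 37 °C, dark.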
DT40 TDP1 CPT = DT40-hTDP1 cell growth loss with CPT | 12% of 420,000 active | Potency, µM (top dose mostly 46.2 µM), actives largely listed as inhibitors | chicken DT40 Tdp1-/-;hTDP1 cells + 20 nM CPT, ATP luminescence, 48 h; also: nearly all actives have a fitted effect of over 55% in size
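Chicken DT40 Tdp1-/- cells complemented with human TDP1, 400 cells/well, exposed to compounds plus 20 nM camptothecin for at least 48 h at 37 C; viability read as ATP content by CellTiter-Glo luminescence.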
TDP1 block = inhibitors of human tyrosyl-DNA phosphodiesterase TDP1 | Q9NUW8 | Potency, µM (top dose mostly 130 µM), hits mostly inhibitors | AID 485290 | 0.28% of 350,000 active | recombinant TDP1, AlphaScreen DNA substrate cleavage; also: nearly all actives have a fitted effect of over 40% in size
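AlphaScreen read-out: signal falls as enzyme removes the 3' tyrosine-FITC from a 5'-biotinylated DNA oligo (15 nM, 5 min, RT). Enzyme was E. coli-made recombinant Tdp1 at 1 nM, exposed to compound for 15 min beforehand; beads 10 ug/ml, 10 min.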
TDP1 cell noCPT = qHTS for Inhibitors of human tyrosyl-DNA phosphodiesterase 1 (TDP1): qHTS in cells in absence of CPT. DT40 Tdp1-/- hTDP1 cells, no CPT, ATP luminescence, 48 h. 15% of 420,000 active. Potency, µM (top dose mostly 46.2 µM), hits mostly inhibitors; also: nearly all actives have a fitted effect of over 55% in size
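Growth of hTDP1-complemented DT40 Tdp1-knockout cells is measured by ATP luminescence after at least 48 hr compound exposure at 37 °C, with DMSO substituting for the 20 nM CPT used in the parallel screen.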
IL-1B inflam inh = inflammasome signaling inhibition, IL-1 beta readout | THP-1 LPS/ATP IL-1B secretion, AlphaLISA, 16 h; active compounds read low | activity change, % at 57.5 µM | 4.7% of 360,000 active | AID 743279; in the data active = activity change below about -50%; inconclusive = mostly about -30% to -49%
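Secreted IL-1B measured by AlphaLISA bead assay after 16 h compound exposure of THP-1 cells; compounds (final up to 57.5 uM) added 1 h before LPS (250 ng/mL) and ATP (1.25 mM) stimulation; lower signal means less secretion.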
Numbers stand for hits; 0 = inactive; ? = inconclusive; - = not tested or not shown; [ ] = another dose, or the depositor's remark. Unless noted, calls follow the shape of the dose curve; as a rule, active = well fitted curve in the direction sought with a large enough effect; inconclusive = small, poorly fitted or top-dose-only effect, or another doubt; inactive = no such curve, though single readings can be large; an effect the other way counts as inactive or inconclusive.

SMILES	CtBP-E1A inh	Six1-Eya2 blk	DT40 TDP1 CPT	TDP1 block	TDP1 cell noCPT	IL-1B inflam inh
CCOc1ccc(CCN2C(=S)N([C@@H](CC(C)C)CN3CCCC3CN3C(=S)NC[C@@H]3Cc3ccc(O)cc3)C[C@@H]2Cc2ccccc2)cc1 (stereo not given in full)	0	0	16.4µM	-	?	?
Cc1ccc(C)c(Cn2cc(CCC(=O)NC3CCCCC3)c3ccccc32)c1	-	-	?	0	?	-
COc1ccc(CCNC(=O)c2c(O)nc3ccccn3c2=O)cc1	-	-	?	0	?	-
CCN1CCN(Cc2ccc(NC(=O)c3ccc(C)c(NC(=O)c4cccc5[nH]ccc45)c3)cc2C(F)(F)F)CC1	0	0	12µM	0	13µM	-98
C=CCOc1ccc(Br)cc1/C=N/O	0	0	0	0	0	0
COC(=O)NC(c1ccco1)C(C(C)=O)C(=O)OC (stereo not given)	-	-	-	0[21 µM]	-	-
COc1ccc(NC(=S)NCCc2ccccc2)c(OC)c1	0	0	?	0	?	0
CCOCCCNC(=O)C(NC(=O)c1ccc(=O)[nH]c1)c1ccccc1 (stereo not given)	0	0	0	0	0	0
Cc1cn2c(=O)c(S(=O)(=O)Nc3ccc(OC(F)(F)F)cc3)c(C)nc2s1	-	-	20.6µM	0	23.1µM	-
Cc1ccc2c(c1)C(=C(C#N)C#N)C(=O)N2CCN1CCCCC1	0	0	23.1µM	-	18.4µM	0
COc1ccccc1-c1noc(-c2ccc(N3CCN(C)CC3)c([N+](=O)[O-])c2)n1	-	-	?	0	?	-
Cc1ccc(O)c(-c2cc(C(=O)Nc3ccc(S(=O)(=O)Nc4nc(C)cc(C)n4)cc3)[nH]n2)c1	0	0	0	0	0	0
Cc1ccc(S(=O)(=O)N2CCCCC2)cc1C(=O)Nc1cccnc1	0	0	0	20µM	0	0
O=C(Nc1ccc(N2CCN(C(=O)c3ccco3)CC2)cc1)c1cc(Br)ccc1Cl	0	0	?	0	?	?
CCN(CC)CCC(=O)N1C/C(=C/c2ccccc2)C(=O)/C(=C\c2ccccc2)C1	0	0	1.8µM	-	3.7µM	-99
CCN1C[C@@H]2[C@@H]3C(=O)N(Cc4ccccc4)C(=O)[C@@H]3[C@](Cc3ccccc3)(C1=O)N2C(=O)c1ccc(Cl)c(Cl)c1	0	0	?	-	?	0
CCC(CO)Nc1ccn2nc(-c3cccc(Cl)c3)cc2n1 (stereo not given)	0	0	23.1µM	-	23.1µM	0
CCCCn1c(=N)n(CC(O)c2ccccc2)c2ccccc21 (stereo not given)	0	0	14.6µM	0	23.1µM	-67.0
O=C(NC(=S)Nc1ccc(S(=O)(=O)N2CCCC2)cc1)C1CCC1	0	0	?	0	16.4µM	0
CC(=O)Nc1ccc(Oc2sc(C(=O)c3ccccc3)c(N)c2C#N)cc1	0	0	?	0	?	-59.7
COc1cc2c(cc1OC)C(C1C(=O)CCCC1=O)N(C(=O)CCl)CC2 (stereo not given)	-	0	0	0	0	0
COC(=O)C1=C(C)N(Cc2ccccc2)C(=O)N[C@H]1CCc1ccccc1	0	0	0	0[12.3 µM]	0	0
COc1cc2c(cc1OC)C(c1cccs1)N(C(=O)C(C)C)CC2 (stereo not given)	0	0	?	0	0	0
O=C(O)c1ccccc1C(=O)Nc1ccc(-n2nccc2C(F)(F)F)cc1	-	0	0	0	0	0
CCCCNc1c(-c2ccc(SC3CCCCC3)c(OC)c2)nc2ccc(Cl)cn12	0	0	?	-	16µM	0
SMILES	CtBP-E1A inh	Six1-Eya2 blk	DT40 TDP1 CPT	TDP1 block	TDP1 cell noCPT	IL-1B inflam inh
COc1cc(/C=N/NC(=O)CCc2n[nH]c(=O)[nH]c2=O)cc(OC)c1OC	0	0	0	0	0	0
O=C(Nc1cccc(C(F)(F)F)c1)c1cc(S(=O)(=O)N2CCCCC2)ccc1N1CCOCC1	0	0	23µM	0	18µM	?
CCN(CC)CCCn1c2c(c(SCC(=O)Nc3nccs3)nc1=O)CCC2	0	0	0	-	0	0
COc1cccc(-c2nc3c(C#N)c[nH]n3c2NC2CCC(C)CC2)c1 (stereo not given)	-	-	?	0	?	-
O=C(Nc1ccc(F)cc1F)c1ccc(-n2cccn2)nc1	0	0	?	0	?	0
COc1ccc(-c2nnc(SCC(=O)N3c4ccccc4Sc4ccccc43)o2)cc1	0	0	?	0	?	0
Fc1ccc(-n2ncc3c(NCCC4=CCCCC4)ncnc32)cc1	-	-	?	0	?	-
CCc1ccc(C2c3c(-c4cc(C)ccc4O)n[nH]c3C(=O)N2CCO)cc1 (stereo not given)	-	-	?	0	?	-
COc1ccc(C(=O)N(Cc2ccco2)Cc2cccs2)c(O)c1	0	0	0	0	0	0
Cc1nn2c(=O)cc(CSc3ccccc3NC(=O)c3ccccc3)nc2s1	0	0	0	0	0	0
COC(=O)c1ccc(Nc2nnc(-c3ccc(C)c(S(=O)(=O)NCC4CCCO4)c3)c3ccccc23)cc1 (stereo not given)	0	0	23µM	0	23µM	-63
COc1ccc(CCN2C(=O)N[C@@H](CCC(=O)O)C2=O)cc1	-	0	?	-	0	0
CCC(=O)NC(c1cc(Cl)c2cccnc2c1O)C1CC1 (stereo not given)	-	-	-	0	-	-
